# Reference: PubChem BioAssay
# Results filed as inconclusive are left out. Calls of active or inactive are those of the source.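 Rule for the calls, unless noted: active = RAM network inhibition above 8.4% in each of two replicates, 3 SD over the compound average; inconclusive = above 8.4% inhibition in only one replicate; inactive = 8.4% inhibition or less in each replicate.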
# Experiments:
# [1] = reducers of endogenous Her2 protein level, primary screen, SKBR3 breast tumor cells, AlphaScreen, ATP viability (AID 461;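 active = Her2 level under about 52% in both replicate screens, with viability over 70% of control, limit read from the data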;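 for Her2 level: lower value means less Her2 protein in the cells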;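 for viability: percent of carrier control wells set as 100% viability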); conditions: 18-24 h, measured here: SKBR3 viability, ATP luminescence, at 10 µM
# [2] = biological target: Receptor tyrosine-protein kinase erbB-2 (Homo sapiens) (UniProt P04626); assay: as above; conditions: 18-24 h, at 10 µM, stronger effect = lower value
# [3] = SK-BR-3 cell growth inhibitors, pilot screen, 24 h, human (AID 572;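 active = viability at or below 10% of carrier control in both of two separate runs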;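 note: compound exposure lasted between 18 and 24 h rather than exactly 24 h; 100% = carrier-treated control wells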); conditions: SK-BR-3 viability, CellTiter-Glo luminescence, at 10 µM, stronger effect = lower value
# [4] = growth inhibitors of H69AR lung tumor, primary screen, human, duplicate replicates (AID 580;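 active = viability at or under a set limit in both replicates, limit being median viability minus 3 SD, cut at about 48% in these data, passing the limit was not always enough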;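 note: 100% = mean luminescence of untreated wells and 0% = no signal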); conditions: H69AR lung tumor cells viability, ATP luminescence, 72 h; at 10 µM; stronger effect = lower value
# [5] = reversal of MRP1-mediated doxorubicin resistance, pilot screen, H69AR cells, doxorubicin co-treatment (AID 601;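 active = viability loss from added drug above about 55%, and viability with drug at most 40%, in both replicates, limit read from the data, passing the limit was not always enough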); conditions: CellTiter-Glo, 72 h, at 10 µM; for differential viability (reversal): stronger effect = higher value
# [6] = 384-well plate pilot, post-Golgi transport modulator project, inhibition of yeast transport mutant growth (AID 636; in the data active = inhibition above about 31%); conditions: absorbance 615 nm, about 18 h, stronger effect = higher value
# [7] = growth suppression of yeast trafficking mutant, preliminary HTS, modulators of trafficking downstream of Golgi apparatus project, 1536-format plate, OD 615 nm (AID 637; in the data active = inhibition above about 30%); conditions: yeast transport mutant growth, absorbance 615 nm, 18 h; stronger effect = higher value
# [8] = OD615 S. cerevisiae growth inhibition, permissive medium, pilot counter-assay, permissive growth control for S. cerevisiae lifespan shortening project (AID 705;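 active = growth inhibition above 25% in both replicates, a cutoff set 3 SD above the mean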); conditions: OD615, 24 h, at 10 µM, stronger effect = higher value
# [9] = Restrictive medium S. cerevisiae growth inhibition, OD615, pilot screen of yeast lifespan reduction project, restrictive growth control (AID 706;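 active = growth inhibition above a set limit, 3 SD over mean compound inhibition, in both replicates, cut at about 43% in these data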;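 note: modified DeaD lifespan yeast strain shifted to restrictive glucose medium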); conditions: OD615, 48 h, at 10 µM, stronger effect = higher value
# [10] = viability gain of MRP-1-high H69AR cells under doxorubicin, pilot screen, MRP-1 activator project, CellTiter-Glo, duplicate (AID 807;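 active = viability increase at or above a cutoff of the median across tested compounds plus 3 SD, cut at about 8.5% in these data, passing the limit was not always enough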;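 note: compound pretreatment 18-22 h then 72 h combined with doxorubicin; 0% = doxorubicin alone and 100% = vehicle without doxorubicin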); conditions: H69AR viability with doxorubicin, CellTiter-Glo luminescence; at 10 µM; stronger effect = higher value
# [11] = growth suppression of beta-catenin knockout HCT116, pilot screen, human colon tumor cells (AID 823;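 active = cell viability at or below a set limit in both duplicate runs, the limit being the all-compound median minus 4 SD, cut at about 23% in these data, passing the limit was not always enough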;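 note: 0% = wells killed by 20 µM Hyamine and 100% = untreated DMSO cell wells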); conditions: CellTiter-Glo, 60 h, at 10 µM, stronger effect = lower value
# [12] = growth suppression of PTEN-deleted HCT116, pilot screen, cell-based, HCT116 clonal line, CellTiter-Glo (AID 824;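 active = viability at or below 27.92% in each of two runs, the all-compound median minus 4 SD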;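 note: 0% = 20 µM Hyamine control and 100% = vehicle cell control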); conditions: 60 h, at 10 µM, stronger effect = lower value
# [13] = inhibitors of the yeast RAM network, pilot screen, dse1pr::URA3 reporter, 5-FOA selection (AID 869;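 active = inhibition over a set limit, the all-compound mean plus 3 SD, in both replicate runs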;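 note: 0% = DMSO wells with no growth and 100% = 10 µM 1-NA-PP1 with full growth; RAM network block rescues cells from 5-FOA so hits raise OD615 growth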); conditions: S. cerevisiae dse1pr::URA3 5-FOA growth, OD615, 2 d; at 10 µM; stronger effect = higher value; strain carries analog-sensitive mutant Cbk1 kinase
# [14] = RAM signaling pathway blockade in yeast – S. cerevisiae, Pdr1DBD-CYC8 efflux-inhibited sensitized strain, primary screen (AID 1298);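 note: 0% = DMSO untreated cells without growth and 100% = 10 µM 1-NA-PP1 full growth; higher means more yeast growth rescued from 5-FOA killing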; conditions: S. cerevisiae cbk1-as DSE1-URA3 strain, 5-FOA growth OD615, 2 d; at 50 µM; stronger effect = higher value
# [15] = HUVEC growth inhibition – cell-based, human, primary screen (AID 575;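 active = viability at or below 30% in both replicate assays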;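 note: 100% = median of untreated cell wells with 0.1% DMSO on each plate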); conditions: HUVEC proliferation, CellTiter-Glo luminescence, 72 h; at 10 µM; stronger effect = lower value
# [16] = H69AR cells + 2 uM doxorubicin, measured here: viability with 2 uM doxorubicin, stronger effect = lower value
# [17] = H69AR cells, compound alone cytotoxicity
# Receptor tyrosine-protein kinase erbB-2 (Homo sapiens), sequence (P04626 whole entry, looked up): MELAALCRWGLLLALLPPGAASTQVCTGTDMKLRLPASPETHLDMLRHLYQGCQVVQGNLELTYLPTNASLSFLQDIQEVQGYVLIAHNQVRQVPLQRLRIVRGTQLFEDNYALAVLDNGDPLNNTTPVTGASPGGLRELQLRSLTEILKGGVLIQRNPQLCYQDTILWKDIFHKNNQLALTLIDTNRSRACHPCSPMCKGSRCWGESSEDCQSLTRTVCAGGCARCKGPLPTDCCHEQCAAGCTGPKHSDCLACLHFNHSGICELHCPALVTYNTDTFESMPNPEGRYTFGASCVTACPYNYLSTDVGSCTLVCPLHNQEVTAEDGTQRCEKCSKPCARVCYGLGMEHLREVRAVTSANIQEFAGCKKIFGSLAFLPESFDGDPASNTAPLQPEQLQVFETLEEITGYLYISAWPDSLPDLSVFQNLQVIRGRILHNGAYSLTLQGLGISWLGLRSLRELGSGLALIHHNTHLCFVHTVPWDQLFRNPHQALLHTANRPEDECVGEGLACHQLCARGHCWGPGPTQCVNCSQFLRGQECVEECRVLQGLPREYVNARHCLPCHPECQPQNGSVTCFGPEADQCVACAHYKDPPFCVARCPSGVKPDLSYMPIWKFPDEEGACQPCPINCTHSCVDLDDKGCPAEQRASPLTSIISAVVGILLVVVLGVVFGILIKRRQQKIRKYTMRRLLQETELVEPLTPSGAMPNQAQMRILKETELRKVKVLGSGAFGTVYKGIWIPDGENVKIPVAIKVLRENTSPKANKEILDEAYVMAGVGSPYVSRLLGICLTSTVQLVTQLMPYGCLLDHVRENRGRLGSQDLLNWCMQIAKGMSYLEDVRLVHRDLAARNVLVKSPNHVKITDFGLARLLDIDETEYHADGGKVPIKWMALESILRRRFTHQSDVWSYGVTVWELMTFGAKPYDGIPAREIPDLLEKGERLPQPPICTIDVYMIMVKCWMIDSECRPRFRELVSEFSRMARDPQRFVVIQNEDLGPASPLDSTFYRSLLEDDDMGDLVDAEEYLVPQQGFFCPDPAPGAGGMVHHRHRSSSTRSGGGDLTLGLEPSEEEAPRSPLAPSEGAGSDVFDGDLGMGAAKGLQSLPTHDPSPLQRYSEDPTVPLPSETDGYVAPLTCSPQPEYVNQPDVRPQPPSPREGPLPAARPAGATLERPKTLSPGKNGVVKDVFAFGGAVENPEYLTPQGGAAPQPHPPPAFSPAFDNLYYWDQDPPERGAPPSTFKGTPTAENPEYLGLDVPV
structure (smiles),measurement,setting,value
C/C=C/COC(=O)c1[nH]c2c(c1C)C(=O)CC(c1ccco1)C2 (stereo not drawn),viability,[1],80.5%
same,Her2 level,[2],62% (inactive)
same,viability,[3],80.5% (inactive)
same,viability,[4],24.4% (active)
same,differential viability (reversal),[5]; H69AR cells + 2 uM doxorubicin,-15.9% (inactive)
same,viability,[5]; [16],40.2%
same,viability,[5]; [17],24.4%
same,inhibition,[6],-2.67% (inactive)
same,inhibition,[7],-3.28% (inactive)
same,growth inhibition,[8],-4.97% (inactive)
same,growth inhibition,[9],-2.88% (inactive)
same,viability increase,[10],-4.93% (inactive)
same,viability,[11],16.6% (active)
same,viability,[12],19.8% (active)
same,inhibition,[13],0.985% (inactive)
same,RAM network inhibition,[14],0.51% (inactive)
O=C(/C=C/N1CCOCC1)c1ccc(-c2ccccc2)cc1,viability,[3],104% (inactive)
same,viability,[15],81.8% (inactive)
same,viability,[4],89.5% (inactive)
same,differential viability (reversal),[5]; H69AR cells + 2 uM doxorubicin,7.73% (inactive)
same,viability,[5]; [16],81.8%
same,viability,[5]; [17],89.5%
same,inhibition,[6],-5.07% (inactive)
same,inhibition,[7],-2% (inactive)
same,growth inhibition,[8],99.4% (active)
same,growth inhibition,[9],100% (active)
same,viability increase,[10],-1.77% (inactive)
same,viability,[11],88.4% (inactive)
same,viability,[12],80.6% (inactive)
same,inhibition,[13],-0.475% (inactive)
same,RAM network inhibition,[14],-1.36% (inactive)
Cc1nc2ccccc2c2oc(C(=O)NCC3COc4ccccc4O3)cc12 (stereo not drawn),viability,[1],103%
same,Her2 level,[2],58.5% (inactive)
same,viability,[3],103% (inactive)
same,viability,[4],88.4% (inactive)
same,differential viability (reversal),[5]; H69AR cells + 2 uM doxorubicin,0.085% (inactive)
same,viability,[5]; [16],88.3%
same,viability,[5]; [17],88.4%
same,inhibition,[6],0.13% (inactive)
same,inhibition,[7],6.33% (inactive)
same,growth inhibition,[8],-0.145% (inactive)
same,growth inhibition,[9],-3.1% (inactive)
same,viability increase,[10],-1.89% (inactive)
same,viability,[11],61.2% (inactive)
same,viability,[12],70.8% (inactive)
same,inhibition,[13],1.69% (inactive)
same,RAM network inhibition,[14],3.41% (inactive)
Cc1ccc2nc(NC(=O)Cn3cc4c(n3)CCCCC4)sc2c1,viability,[1],91.5%
same,Her2 level,[2],106% (inactive)
same,viability,[3],91.5% (inactive)
same,viability,[4],93% (inactive)
same,differential viability (reversal),[5]; H69AR cells + 2 uM doxorubicin,-3.56% (inactive)
same,viability,[5]; [16],96.6%
same,viability,[5]; [17],93%
same,inhibition,[6],0.51% (inactive)
same,inhibition,[7],-4.67% (inactive)
same,growth inhibition,[8],-4.68% (inactive)
same,growth inhibition,[9],10.6% (inactive)
same,viability increase,[10],-3.78% (inactive)
same,viability,[11],98.2% (inactive)
same,viability,[12],97% (inactive)
same,inhibition,[13],2.76% (inactive)
same,RAM network inhibition,[14],3.93% (inactive)
Cc1cc(=O)oc2c1ccc1oc(/C(=N/O)c3ccccc3)c(C)c12,viability,[1],84%
same,Her2 level,[2],112% (inactive)
same,viability,[3],84% (inactive)
same,viability,[4],74.5% (inactive)
same,differential viability (reversal),[5]; H69AR cells + 2 uM doxorubicin,-17.2% (inactive)
same,viability,[5]; [16],91.7%
same,viability,[5]; [17],74.5%
same,inhibition,[6],8.46% (inactive)
same,inhibition,[7],17.2% (inactive)
same,growth inhibition,[8],-11% (inactive)
same,growth inhibition,[9],10.6% (inactive)
same,viability increase,[10],5.23% (inactive)
same,viability,[11],80.8% (inactive)
same,viability,[12],65.4% (inactive)
same,inhibition,[13],0.035% (inactive)
same,RAM network inhibition,[14],9.44% (inactive)
COc1cccc(-c2nc(CS(=O)(=O)CC(=O)Nc3cc(C)ccc3C)c(C)o2)c1,viability,[1],76%
same,Her2 level,[2],86.5% (inactive)
same,viability,[3],76% (inactive)
same,viability,[15],70.7% (inactive)
same,differential viability (reversal),[5]; H69AR cells + 2 uM doxorubicin,15.3% (inactive)
same,viability,[5]; [16],50.8%
same,viability,[5]; [17],66.1%
same,inhibition,[6],-1.73% (inactive)
same,inhibition,[7],-4.1% (inactive)
same,growth inhibition,[8],-3.37% (inactive)
same,growth inhibition,[9],-3.22% (inactive)
same,viability increase,[10],-1.75% (inactive)
same,viability,[11],98.4% (inactive)
same,viability,[12],91.4% (inactive)
same,inhibition,[13],3.55% (inactive)
same,RAM network inhibition,[14],0.99% (inactive)
COc1ccc(C2C(C(=O)Nc3cccnc3)=C(C)Nc3nc(-c4cccs4)nn32)cc1OC (stereo not drawn),viability,[1],59%
same,Her2 level,[2],94.5% (inactive)
same,viability,[15],90.5% (inactive)
same,viability,[4],87.8% (inactive)
same,differential viability (reversal),[5]; H69AR cells + 2 uM doxorubicin,12.1% (inactive)
same,viability,[5]; [16],75.7%
same,viability,[5]; [17],87.8%
same,inhibition,[6],1.2% (inactive)
same,inhibition,[7],-6.17% (inactive)
same,growth inhibition,[8],-9.82% (inactive)
same,growth inhibition,[9],-8.04% (inactive)
same,viability increase,[10],-1.12% (inactive)
same,viability,[11],106% (inactive)
same,viability,[12],95.6% (inactive)
same,inhibition,[13],-0.09% (inactive)
same,RAM network inhibition,[14],-1.11% (inactive)
Cc1cc(C)c2c(=O)n(CC(=O)NCCCN3CCOCC3)sc2n1,viability,[1],98%
same,Her2 level,[2],89.5% (inactive)
same,viability,[3],98% (inactive)
same,viability,[15],64.1% (inactive)
same,differential viability (reversal),[5]; H69AR cells + 2 uM doxorubicin,4.36% (inactive)
same,viability,[5]; [16],35.5%
same,viability,[5]; [17],39.8%
same,inhibition,[6],-4.53% (inactive)
same,inhibition,[7],-2.67% (inactive)
same,growth inhibition,[8],4.33% (inactive)
same,growth inhibition,[9],0.575% (inactive)
same,viability increase,[10],-4.85% (inactive)
same,viability,[12],56.5% (inactive)
same,inhibition,[13],1.51% (inactive)
same,RAM network inhibition,[14],3.11% (inactive)
COc1ccc(CCn2c(-c3ccco3)nc3ccccc3c2=O)cc1OC,viability,[1],73%
same,Her2 level,[2],89% (inactive)
same,viability,[3],73% (inactive)
same,viability,[15],84.3% (inactive)
same,differential viability (reversal),[5]; H69AR cells + 2 uM doxorubicin,-29.2% (inactive)
same,viability,[5]; [16],82.1%
same,viability,[5]; [17],52.8%
same,inhibition,[6],-5.95% (inactive)
same,inhibition,[7],-0.49% (inactive)
same,growth inhibition,[8],-7.24% (inactive)
same,growth inhibition,[9],-21.7% (inactive)
same,viability increase,[10],-3.68% (inactive)
same,viability,[11],54.5% (inactive)
same,viability,[12],57.1% (inactive)
same,inhibition,[13],0.935% (inactive)
same,RAM network inhibition,[14],5.3% (inactive)
CCOC(=O)CSC1=C(C#N)C(c2ccc(C)o2)CC(=O)N1 (stereo not drawn),viability,[1],98.5%
same,Her2 level,[2],83.5% (inactive)
same,viability,[3],98.5% (inactive)
same,viability,[4],26.6% (active)
same,differential viability (reversal),[5]; H69AR cells + 2 uM doxorubicin,-21.3% (inactive)
same,viability,[5]; [16],47.9%
same,viability,[5]; [17],26.6%
same,inhibition,[6],-4.4% (inactive)
same,inhibition,[7],-0.66% (inactive)
same,growth inhibition,[8],-8.58% (inactive)
same,growth inhibition,[9],7.01% (inactive)
same,viability increase,[10],-5.31% (inactive)
same,viability,[11],13.7% (active)
same,viability,[12],14.7% (active)
same,inhibition,[13],1.17% (inactive)
same,RAM network inhibition,[14],0.15% (inactive)
